Test [1] can be described thus: AP1 Signaling Pathway (AID 357; active = well fitted curve in either direction with a large enough effect, not every such curve was filed as active; also: % is scaled to controls: 0 for no effect and ±100 for the full control effect). To be noted: ME-180 (cervical carcinoma) AP-1-bla reporter, EGF-induced, beta-lactamase ratio, 5 h; at 17.2 µM (top of the series) unless noted. In a few lines:
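ME-180 cells with beta-lactamase reporter under AP-1 response element, stimulated with EC50 EGF; compounds tested in titration series, 5 h at 37 °C. CCF4 substrate added 2.5 h at room temperature; 460/530 nm emission ratio gave %activity and AC50.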

A short description of test [2]: NFAT Signaling Pathway (AID 444; active = well fitted curve in either direction with a large enough effect, not every such curve was filed as active;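 also: carbachol stimulus at about its EC50 of 1 µM final; % is scaled to controls: 0 for no effect and ±100 for the full control effect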). The settings on record: Jurkat NFAT-bla M1, carbachol, beta-lactamase ratio, 5 h. In a few lines:
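Jurkat cells carrying an NFAT-driven β-lactamase reporter and co-transfected muscarinic M1 receptor were treated with compound plus carbachol (1 uM final, an EC50 level) for 5 h at 37 °C. CCF4 loading followed for 1 h at RT; 460/530 nm ratio gave %activity.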

A short description of test [3]: Stat Signaling Pathway (AID 446; active = well fitted curve in either direction with a large enough effect, not every such curve was filed as active;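 also: ME-180 cervical cancer cells given 40 pM IL-6 alongside compound; SIE-controlled beta-lactamase reporter measured as 460/530 nm FRET emission ratio; % is scaled to controls: 0 for no effect and ±100 for the full control effect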). Put shortly: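 FRET read-out (405 nm excitation, 460/530 nm emission) of a beta-lactamase reporter under a STAT-inducible element in ME-180 cervical carcinoma cells. Cells with compound receive 40 pM IL-6 for 5 h. Values are normalised to AC90 stimulation and AC90 JAK-inhibitor controls.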
The target of test [4] is Glucocorticoid receptor (Homo sapiens) (UniProt P04150). The experiment in a line: GR-GFP Redistribution (AID 450;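 active = compounds whose dose series gives a full or clear partial fitted curve of increased nuclear translocation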; also: potency is read from the fitted curve at half-maximal effect). The settings on record: U2OS GR-GFP nuclear translocation, laser cytometry, 2 h.
The target of test [5] is Cytochrome P450 1A2 (Homo sapiens) (UniProt P05177). In words: p450-cyp1a2 (AID 410; calls by dose curve; also: potency is read from the fitted curve at half-maximal effect;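 as to activity change, negative = inhibition: -100% = full effect of reference inhibitor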). Put shortly: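 Read-out is luminescence from luciferin produced by CYP1A2 demethylation of Luciferin-ME (100uM, at Km). Detection reagent stopped the 60 min NADPH-dependent reaction; signals were normalized to 57 uM furafylline.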
The target of test [6] is Glucocorticoid receptor (Homo sapiens) (UniProt P04150). The experiment in a line: GR-EFC Redistribution (AID 451; calls by dose curve; also: potency is read from the fitted curve at half-maximal effect). To be noted: CHO-K1 GR-EFC translocation, beta-gal luminescence, 2 h. In a few lines:
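CHO-K1 cells stably expressing nuclear-localized β-gal enzyme acceptor and GR fused C-terminally to the enzyme donor fragment; ligand-driven nuclear translocation restores β-gal by complementation. Compounds titrated up to 46 uM final, 2 h at 37 °C; luminescence read.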

For test [7], the target named is Mitogen-activated protein kinase 10 (Mus musculus) (UniProt Q61831). In words: JNK3 AlphaScreen Assay (AID 530; active = well fitted curve in either direction with a large enough effect, not every such curve was filed as active;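 also: kinase came from lysate of stimulated human HepG2 cells; signal reports phosphorylation of biotinylated GST-cJun 1-79 at Ser73 with 10 µM ATP; % is scaled to controls: 0 for no effect and ±100 for the full control effect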). Put shortly:
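Biotinylated GST-cJun(1-79) served as substrate for JNK3 in HepG2 lysates stimulated with IL-1beta and TNF-alpha. ATP was 10 uM final, pH 7.6. Ser73 phosphorylation was quantified by AlphaScreen (680 nm excitation).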
(In general: In Alpha technology, singlet oxygen from a donor bead excites a nearby acceptor bead.)

The nature of test [8]: Cell Viability - BJ (AID 421; calls by dose curve;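 also: potency is read from the fitted curve at half-maximal effect; cells exposed to compound for 40 hours at 37 °C before readout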). The settings on record: BJ fibroblast viability, qHTS. Put shortly: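 Cytotoxicity as drop in intracellular ATP (CellTiter-Glo, 20 min RT) after 40 hr compound exposure of BJ fibroblasts at 37 °C. Titrations scaled between DMSO and 100 uM tamoxifen, Hill-fitted for AC50.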
Test [9] in a line: Cell Viability - Jurkat (AID 426;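 active = dose-dependent loss of cell ATP signal giving a full or clear fitted curve, ranked by lower potency value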;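 also: potency is read from the fitted curve at half-maximal effect; cells exposed to compound for 40 hours at 37 °C before ATP read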). To be noted: qHTS. Put shortly: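 Cytotoxicity was scored as loss of cellular ATP, measured by luciferase-based luminescence, in Jurkat clone E6-1 cells after 40 h compound treatment; tamoxifen and doxorubicin served as positive controls.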
(In general: In qHTS, concentration-response curves come from the screen itself.)

Test [10] in a line: Cell Viability - Hek293 (AID 427;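 active = compounds whose dose-response curve shows a full or clear partial loss of cell viability, called from curve shape rather than a numeric limit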;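 also: potency is read from the fitted curve at half-maximal effect; cells exposed to compound for 40 hours at 37 °C before reading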). The settings on record: qHTS. In a few lines: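 Luminescent ATP content (CellTiter-Glo, 20 min at room temperature) was measured after a 40 hr, 37 °C compound exposure of HEK293 cells. AC50 values came from Hill-equation fits of qHTS concentration-response data normalized to DMSO and 100 uM tamoxifen.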
A short description of test [11]: Cell Viability - HepG2 (AID 433; calls by dose curve; also: potency is read from the fitted curve at half-maximal effect). To be noted: qHTS. In a few lines:
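HepG2 hepatocellular carcinoma cells (1500/well) were treated with compounds for 40 h at 37 °C in complete medium; intracellular ATP was read by CellTiter-Glo luminescence. Data were normalized to DMSO and 100 uM tamoxifen, and AC50 came from Hill fits.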

Test [12] in a line: Cell Viability - SK-N-SH (AID 435; calls by dose curve;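 also: potency is read from the fitted curve at half-maximal effect; compound exposure lasted 40 h at 37 °C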). To be noted: SK-N-SH neuroblastoma cell viability qHTS. Put shortly:
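SK-N-SH human neuroblastoma cells (1500/well) were exposed to compounds in complete medium for 40 h at 37 °C, and intracellular ATP was then measured by CellTiter-Glo luminescence. AC50 was taken from Hill fits, normalized to DMSO and 100 uM tamoxifen.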

Test [13] can be described thus: Cell Viability - N2a (AID 540).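 Also: plate controls were DMSO alone for no effect and tamoxifen control for full effect; nearly all actives have a fitted effect of over 45% in size.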 To be noted: N2a mouse neuroblastoma cell viability; activity change, negative = cytotoxicity: at 92.2 µM (top of the series). Put shortly: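 In this qHTS cytotoxicity screen, ATP-dependent luciferase luminescence reports viable N2a cells after a 40 hr compound exposure in complete culture medium. Potencies are AC50 values from standard Hill equation fits.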

Test [14] in a line: Cell Viability - NIH 3T3 (AID 541).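 Also: plate controls were DMSO alone for no effect and tamoxifen positive control for full effect; nearly all actives have a fitted effect of over 25% in size.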 The settings on record: NIH 3T3 cell viability, qHTS; activity change, negative = cytotoxicity: at 92.2 µM (top of the series). Put shortly:
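In this cytotoxicity screen, acute toxicity is scored as an ATP drop measured by CellTiter-Glo in NIH 3T3 fibroblasts following a 40 hr, 37 °C incubation with compound.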

A short description of test [15]: Cell Viability - HUV-EC-C (AID 542). Also: nearly all actives have a fitted effect of over 35% in size. Also: potency is read from the fitted curve at half-maximal effect. Put shortly: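 Concentration-dependent ATP loss in HUV-EC-C cells is the measure. Exposure lasts 40 hr at 37 °C; luminescence follows CellTiter-Glo addition, and Hill fits give AC50.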
A short description of test [16]: Cell Viability - SH-SY5Y (AID 544). Also: nearly all actives have a fitted effect of over 55% in size. Also: potency is read from the fitted curve at half-maximal effect.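 As to viability change, negative = cytotoxic: 0% = DMSO alone and -100% = 100 µM tamoxifen.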 To be noted: SH-SY5Y neuroblastoma cell viability; viability change, negative = cytotoxic: at 92.2 µM (top of the series). In a few lines:
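Quantitative HTS in SH-SY5Y neuroblastoma cells, 40 hr treatment at 37 °C, ATP content by luciferase luminescence; AC50 from Hill fits.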

Test [17] is described as follows: Cell Viability - Mesenchymal (AID 546).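 Also: cells exposed to compound for 40 hours before reading; 0% = DMSO only and -100% = 100 µM tamoxifen.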 To be noted: mesenchymal cells viability, qHTS; activity change, negative = cytotoxicity: at 91.7 µM (top of the series). Put shortly: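 In this qHTS cytotoxicity format, glomerulus-derived human mesenchymal kidney cells received compound for 40 hr, then luciferase-based ATP quantitation. Concentration-response data were fitted with the Hill equation.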

Test [18] in a line: Cellular Toxicity (caspase-3) HepG2 (AID 654).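 Also: cells exposed to compound for 16 hours before reading; 0% = DMSO alone and 100% = caspase signal from 100 µM tamoxifen.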 Put shortly: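 Concentration-response AC50 values reflect caspase-3/7 induction in HepG2 cells after 16 hours of compound exposure, quantified by luminescence from liberated aminoluciferin and referenced to 100 uM tamoxifen as full stimulation.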
Test [19] is described as follows: Cell Viability - Renal Proximal Tubule (AID 545). Also: nearly all actives have a fitted effect of over 40% in size. Also: potency is read from the fitted curve at half-maximal effect.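 As to activity change, negative = cytotoxicity: 0% = DMSO only and -100% = 100 µM tamoxifen.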 To be noted: renal proximal tubule cells viability, primary cells of rat origin; activity change, negative = cytotoxicity: at 91.7 µM (top of the series). In a few lines:
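Primary rat renal proximal tubule cells (1000/well) were treated with compounds for 40 hr at 37 °C in complete medium. Intracellular ATP was measured by CellTiter-Glo luminescence, and AC50 values came from Hill-equation fits of concentration-response data.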

Records with an inconclusive call do not appear. A structure can be active in one record and inactive in another. Activity calls are given as the source filed them. Unless noted, calls follow the shape of the dose curve; as a rule, active = well fitted curve in the direction sought with a large enough effect; inconclusive = small, poorly fitted or top-dose-only effect, or another doubt; inactive = no such curve, though single readings can be large; an effect the other way counts as inactive or inconclusive.

Glucocorticoid receptor (Homo sapiens), sequence (P04150 whole entry, looked up, the tested form may be a part): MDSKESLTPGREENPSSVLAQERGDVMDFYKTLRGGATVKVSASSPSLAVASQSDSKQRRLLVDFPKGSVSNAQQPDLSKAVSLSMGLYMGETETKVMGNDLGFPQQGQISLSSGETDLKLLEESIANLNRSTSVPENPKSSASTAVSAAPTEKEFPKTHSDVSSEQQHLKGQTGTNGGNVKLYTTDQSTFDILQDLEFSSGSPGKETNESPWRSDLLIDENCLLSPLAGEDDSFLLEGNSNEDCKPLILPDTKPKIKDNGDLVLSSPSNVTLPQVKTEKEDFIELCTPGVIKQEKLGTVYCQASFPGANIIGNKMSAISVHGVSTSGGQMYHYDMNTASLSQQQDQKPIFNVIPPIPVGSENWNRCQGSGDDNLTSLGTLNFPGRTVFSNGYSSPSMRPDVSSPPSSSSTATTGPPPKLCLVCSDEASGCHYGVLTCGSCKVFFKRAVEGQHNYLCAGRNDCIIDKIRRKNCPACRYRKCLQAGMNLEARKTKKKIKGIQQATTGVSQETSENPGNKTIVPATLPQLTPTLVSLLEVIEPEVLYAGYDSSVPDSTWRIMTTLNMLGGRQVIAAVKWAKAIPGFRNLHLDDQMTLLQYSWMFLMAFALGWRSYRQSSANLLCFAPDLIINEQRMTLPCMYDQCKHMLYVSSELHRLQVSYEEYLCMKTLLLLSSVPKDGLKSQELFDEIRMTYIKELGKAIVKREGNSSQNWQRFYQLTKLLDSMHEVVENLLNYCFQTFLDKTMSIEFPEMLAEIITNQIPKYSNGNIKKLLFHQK
Cytochrome P450 1A2 (Homo sapiens), sequence (P05177 whole entry, looked up): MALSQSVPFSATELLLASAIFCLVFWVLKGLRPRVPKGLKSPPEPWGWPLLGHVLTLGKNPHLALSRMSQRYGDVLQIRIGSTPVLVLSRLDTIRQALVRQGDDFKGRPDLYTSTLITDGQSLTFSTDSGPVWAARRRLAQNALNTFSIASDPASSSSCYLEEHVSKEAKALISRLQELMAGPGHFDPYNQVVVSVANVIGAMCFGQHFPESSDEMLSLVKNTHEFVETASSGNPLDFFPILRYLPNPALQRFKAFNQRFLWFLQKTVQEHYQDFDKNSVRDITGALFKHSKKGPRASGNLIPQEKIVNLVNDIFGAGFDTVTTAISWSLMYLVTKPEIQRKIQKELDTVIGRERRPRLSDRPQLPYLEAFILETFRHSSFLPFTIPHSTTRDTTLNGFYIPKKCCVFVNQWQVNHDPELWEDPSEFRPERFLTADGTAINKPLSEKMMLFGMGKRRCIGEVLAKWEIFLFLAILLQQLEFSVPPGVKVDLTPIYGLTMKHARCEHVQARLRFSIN

On to `CC1(C)O[C@@H]2C[C@H]3[C@@H]4C[C@H](F)C5=CC(=O)C=C[C@]5(C)[C@@]4(F)[C@@H](O)C[C@]3(C)[C@]2(C(=O)CO)O1`, for which the activity change, negative = inhibition is -7.62% (inactive) in test [1] and 22.4% (inactive) in test [2] (at 17.2 µM (top of the series)). Moreover, in [3], the outcome was inactive. For the same compound, the Potency in [4] was 0.000728 µM (active).

In the case of `CC(=O)[C@@]1(O)CC[C@H]2[C@@H]3C[C@H](C)C4=CC(=O)CC[C@]4(C)[C@H]3CC[C@@]21C`, the activity change, negative = inhibition is 16% (inactive) in test [1] and 19.2% (inactive) in [2] (at 17.2 µM (top of the series)). Also, the outcome in test [3] was inactive. In addition, in [4], the Potency was 0.00082 µM (active).

Turning to `CC(=O)Nc1c(I)c(NC(C)=O)c(I)c(C(=O)O)c1I`, the activity change, negative = inhibition was -1.8% (inactive) in test [1] and -7.63% (inactive) in test [2] (at 17.2 µM (top of the series)). Also, the compound was classed as inactive in test [3]. Further, the Potency in [4] was > 20.6 µM (inactive).

As for `COc1ccccc1N1CCN(CCN2C(=O)CC3(CCCC3)CC2=O)CC1`, the activity change, negative = inhibition in test [1] was -25.1% [at 38 µM] (inactive); in [2] (at 38 µM (top of the series)), -25.7% (inactive). The Potency is 31.6 µM (active) and inactive in test [5]; > 46 µM (inactive) in test [4]; > 46 µM (inactive) in [6]. Also, the result in [3] and in test [7] was inactive.

With `O=C(O)c1ccccc1S`, the activity change, negative = inhibition in test [1] was -3.14% (inactive); in [2] (at 17.2 µM (top of the series)), 24.8% (inactive). Also, in [3], the compound was called inactive. Also, in test [4], the Potency is > 20.6 µM (inactive).

As for `O=C1NC(c2cccc([N+](=O)[O-])c2)=CCN1c1ccccc1O`, the activity change, negative = inhibition in test [1] is -12.2% [at 38 µM] (inactive); in test [2] (at 38 µM (top of the series)) it was 4.96% (inactive). Further, the outcome in [3] and in test [7] was inactive. Also, the Potency in [4] and in test [6] was > 46 µM (inactive) each time.

For `OCc1c[nH]c2ccccc12`, the Potency in [8], in test [9], in test [10], in test [11] and in test [12] was > 92 µM (inactive) throughout. The result in test [7] and in test [18] was inactive. In addition, the Potency entry in test [13], in test [15], in test [16] and in [17] was “inactive” each time. Moreover, the activity change, negative = cytotoxicity in test [14] is 0.242% (inactive).

Take `CC(C)(C)c1ccc(O)c(O)c1`: the Potency is > 92 µM (inactive) in test [8]; 49.4 µM (active) in test [9]; > 92 µM (inactive) in test [11]; 54.4 µM (active) in test [12]; 12.6 µM (active) in [16]. The call in test [7] and in test [18] was inactive. Besides, the activity change, negative = cytotoxicity was -146% (active) in test [14], -98.1% (active) in [19] and -100% (active) in test [17].

On to `CC(=O)OC/C=C(C)/C=C/C=C(C)/C=C/C1=C(C)CCCC1(C)C`, for which the Potency in [8] is > 92 µM (inactive); in test [9], 63.9 µM (active); in test [10], > 92 µM (inactive); in [11], > 92 µM (inactive). Also, the result in test [7] and in [18] was inactive. For the same compound, the Potency entry in test [13], in [15] and in test [17] was “inactive” in each case. Moreover, the activity change, negative = cytotoxicity in [14] is -114% (active). Further, the viability change, negative = cytotoxic in [16] was -99.5% (active).

On to `O=C(Oc1ccccc1)c1ccccc1O`, for which the Potency in test [8], in [9], in test [10], in test [11] and in test [12] was > 92 µM (inactive) in each case. Also, the call in test [7] and in test [18] was inactive. The Potency entry in [13], in [15], in test [16], in test [19] and in test [17] was “inactive” in each case.

Turning to `Nc1c2ccccc2nc2ccccc12`, the Potency in test [9] is 31.9 µM (active); in test [12], 40.5 µM (active); in [15], 15.8 µM (active); in [16], 7.94 µM (active); in test [19], 31.6 µM (active). The call in test [7] was inactive. Moreover, the activity change, negative = cytotoxicity was -89.3% (active) in test [13] and -137% (active) in [14].

Take `Nc1c[n+](N2CCOCC2)no1`: the Potency in [4] and in test [6] was > 46 µM (inactive) throughout. The outcome in test [7] was inactive.

Take `C1=CC2C3C=CC(C3)C2C1` (configuration not stated): the Potency in [8], in test [9], in [10], in [11] and in test [12] was > 92 µM (inactive) throughout. Further, the outcome in test [7] and in test [18] was inactive. The Potency result in [13], in test [15], in test [16], in [19] and in [17] was “inactive” in each case.

(Values after PubChem BioAssay (NCATS).)
